Holding throughout (assay): DAPPL (digital affinity profiling via proximity ligation, sequencing); 10 mM Tris-HCl pH 7.5, 50 mM NaCl, 1 mM DTT, 4% glycerol, room temperature, 30 min; GST-TFs on glutathione beads, 16-mer random dsDNA library, 0.1% formaldehyde crosslink after washing; high values mean tight binding
One test addresses T1, FLI1 (Homo sapiens, UniProt Q01543 1-452).
T1 sequence: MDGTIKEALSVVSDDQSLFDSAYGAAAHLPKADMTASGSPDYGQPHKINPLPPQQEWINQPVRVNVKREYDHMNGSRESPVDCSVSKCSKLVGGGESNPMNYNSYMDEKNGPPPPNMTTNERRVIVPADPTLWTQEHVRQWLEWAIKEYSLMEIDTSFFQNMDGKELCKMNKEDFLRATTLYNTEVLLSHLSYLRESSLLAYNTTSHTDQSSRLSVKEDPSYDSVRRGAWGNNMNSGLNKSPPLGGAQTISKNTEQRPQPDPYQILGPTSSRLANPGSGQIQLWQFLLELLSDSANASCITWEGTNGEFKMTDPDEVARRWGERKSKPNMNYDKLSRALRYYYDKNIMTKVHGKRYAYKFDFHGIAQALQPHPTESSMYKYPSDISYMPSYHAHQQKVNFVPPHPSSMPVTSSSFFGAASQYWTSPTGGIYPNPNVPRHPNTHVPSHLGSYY
The conditions noted are these: protein: recombinant; tags: N-terminal GST; dsDNA, one strand shown. In a few lines: (§1)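 Binding signal is each hexamer's read frequency for a factor divided by its frequency in the tag-only sample. The factors were GST-fused human transcription factors from yeast, captured on glutathione beads, DNA-barcoded and pooled with that sample. Pools were incubated with 200 nmole of a random double-stranded 16-mer DNA library in Tris/NaCl/DTT/glycerol buffer at room temperature for 30 min, then washed, crosslinked with 0.1% formaldehyde, proximity-ligated with BsaI/T4 ligase (1 h, 37 °C), PCR-amplified and sequenced on an Illumina NextSeq500.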

The next test deals with T2, ELK1 (Homo sapiens, UniProt P19419 1-428).
T2 sequence: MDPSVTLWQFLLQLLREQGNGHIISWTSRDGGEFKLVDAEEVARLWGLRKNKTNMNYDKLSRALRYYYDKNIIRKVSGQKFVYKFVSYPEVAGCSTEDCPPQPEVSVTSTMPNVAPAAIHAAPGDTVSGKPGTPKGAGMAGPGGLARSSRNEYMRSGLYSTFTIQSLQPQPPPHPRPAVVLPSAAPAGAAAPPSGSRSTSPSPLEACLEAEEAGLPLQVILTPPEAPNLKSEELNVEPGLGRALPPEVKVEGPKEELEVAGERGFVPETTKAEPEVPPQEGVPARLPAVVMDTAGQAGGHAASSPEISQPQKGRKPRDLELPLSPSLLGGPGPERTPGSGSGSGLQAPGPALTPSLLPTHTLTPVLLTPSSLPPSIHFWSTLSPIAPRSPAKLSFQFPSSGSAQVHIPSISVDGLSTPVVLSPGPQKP
The conditions noted are these: protein: recombinant; tags: N-terminal GST; dsDNA, one strand shown. In a few lines:
as §1

A further test concerns the target T3, GABPA (Homo sapiens, UniProt Q06546 1-454).
T3 sequence: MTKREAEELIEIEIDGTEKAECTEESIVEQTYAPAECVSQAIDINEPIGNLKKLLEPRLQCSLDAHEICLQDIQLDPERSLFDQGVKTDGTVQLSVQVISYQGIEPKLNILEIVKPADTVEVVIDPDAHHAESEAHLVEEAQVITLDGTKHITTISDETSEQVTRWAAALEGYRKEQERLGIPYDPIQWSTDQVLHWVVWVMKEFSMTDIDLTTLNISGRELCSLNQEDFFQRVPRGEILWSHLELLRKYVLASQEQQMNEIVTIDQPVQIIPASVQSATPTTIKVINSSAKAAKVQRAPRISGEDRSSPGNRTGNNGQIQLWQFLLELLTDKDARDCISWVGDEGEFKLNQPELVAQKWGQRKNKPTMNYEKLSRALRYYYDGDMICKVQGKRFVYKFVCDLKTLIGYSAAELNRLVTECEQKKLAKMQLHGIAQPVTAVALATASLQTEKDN
The conditions noted are these: protein: recombinant; tags: N-terminal GST; dsDNA, one strand shown. A digest of the protocol: as §1

A further test concerns the target T4, ERG (Homo sapiens, UniProt P11308 1-479).
T4 sequence: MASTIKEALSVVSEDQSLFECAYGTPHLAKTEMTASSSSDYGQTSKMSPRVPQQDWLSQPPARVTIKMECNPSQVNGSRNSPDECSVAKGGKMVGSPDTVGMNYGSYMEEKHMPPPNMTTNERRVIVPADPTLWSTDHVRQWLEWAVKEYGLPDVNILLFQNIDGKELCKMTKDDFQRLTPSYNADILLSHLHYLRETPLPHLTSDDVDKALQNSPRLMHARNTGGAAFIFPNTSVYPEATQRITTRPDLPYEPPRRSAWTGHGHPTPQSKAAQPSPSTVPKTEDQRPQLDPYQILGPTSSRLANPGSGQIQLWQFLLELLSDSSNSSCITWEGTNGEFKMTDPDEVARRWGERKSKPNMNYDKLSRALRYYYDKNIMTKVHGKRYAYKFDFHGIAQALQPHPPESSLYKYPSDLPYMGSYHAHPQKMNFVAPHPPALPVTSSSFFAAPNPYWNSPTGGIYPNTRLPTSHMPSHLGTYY
The conditions noted are these: protein: recombinant; tags: N-terminal GST; dsDNA, one strand shown. A digest of the protocol:
as §1

Another test has as its target ELF1 (Homo sapiens, UniProt P32519 1-619). The conditions noted are these: protein: recombinant; tags: N-terminal GST; dsDNA, one strand shown. A digest of the protocol: as §1
Another test has as its target T5, EHF (Homo sapiens, UniProt Q9NZC4 1-300).
T5 sequence: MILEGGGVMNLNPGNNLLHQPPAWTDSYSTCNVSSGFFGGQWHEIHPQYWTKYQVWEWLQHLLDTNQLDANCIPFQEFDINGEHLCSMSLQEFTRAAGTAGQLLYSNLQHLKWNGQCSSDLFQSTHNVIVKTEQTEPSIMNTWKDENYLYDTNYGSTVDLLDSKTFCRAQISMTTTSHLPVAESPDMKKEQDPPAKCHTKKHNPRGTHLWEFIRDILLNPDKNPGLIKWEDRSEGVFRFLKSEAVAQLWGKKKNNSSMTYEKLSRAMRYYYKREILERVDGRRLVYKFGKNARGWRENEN
The conditions noted are these: protein: recombinant; tags: N-terminal GST; dsDNA, one strand shown. A digest of the protocol: as §1

The target in a further test is SPI1 (Homo sapiens, UniProt P17947 1-270). The conditions noted are these: protein: recombinant; tags: N-terminal GST; dsDNA, one strand shown. A digest of the protocol: as §1
For another test, the target named is SPIB (Homo sapiens, UniProt Q01892 1-262). The conditions noted are these: protein: recombinant; tags: N-terminal GST; dsDNA, one strand shown. A digest of the protocol:
as §1

For a further test, the target named is T6, ELK3 (Homo sapiens, UniProt P41970 1-407).
T6 sequence: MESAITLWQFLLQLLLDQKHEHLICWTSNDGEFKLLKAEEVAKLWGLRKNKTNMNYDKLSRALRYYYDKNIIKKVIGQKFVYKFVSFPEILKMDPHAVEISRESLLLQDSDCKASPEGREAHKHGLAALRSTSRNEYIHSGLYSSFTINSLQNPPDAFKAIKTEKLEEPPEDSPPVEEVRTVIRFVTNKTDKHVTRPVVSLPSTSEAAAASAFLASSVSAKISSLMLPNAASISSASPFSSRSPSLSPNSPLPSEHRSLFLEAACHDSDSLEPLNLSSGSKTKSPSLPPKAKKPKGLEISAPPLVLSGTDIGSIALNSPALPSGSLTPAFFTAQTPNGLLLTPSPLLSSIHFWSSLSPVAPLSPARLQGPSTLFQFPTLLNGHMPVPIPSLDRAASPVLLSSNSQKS
To be noted: protein: recombinant; tags: N-terminal GST; dsDNA, one strand shown. A digest of the protocol:
as §1

A further test addresses T7, FEV (Homo sapiens, UniProt Q99581 1-238).
T7 sequence: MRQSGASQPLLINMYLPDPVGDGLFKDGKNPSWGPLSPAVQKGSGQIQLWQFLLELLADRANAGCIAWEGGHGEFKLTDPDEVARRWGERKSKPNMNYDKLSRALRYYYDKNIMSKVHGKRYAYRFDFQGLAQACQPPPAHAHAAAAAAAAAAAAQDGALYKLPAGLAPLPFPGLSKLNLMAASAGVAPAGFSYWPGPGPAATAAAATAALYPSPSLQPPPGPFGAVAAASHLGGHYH
To be noted: protein: recombinant; tags: N-terminal GST; dsDNA, one strand shown. A digest of the protocol:
as §1

Another test concerns the target ETV5 (Homo sapiens, UniProt P41161 1-510). The conditions noted are these: protein: recombinant; tags: N-terminal GST; dsDNA, one strand shown. A digest of the protocol:
as §1

The target in a further test is HSF1 (Homo sapiens, UniProt Q00613 1-529). To be noted: protein: recombinant; tags: N-terminal GST; chain copies: 3; dsDNA, one strand shown. In a few lines:
as §1

For a further test, the target named is T8, SPIC (Homo sapiens, UniProt Q8N5J4 1-248).
T8 sequence: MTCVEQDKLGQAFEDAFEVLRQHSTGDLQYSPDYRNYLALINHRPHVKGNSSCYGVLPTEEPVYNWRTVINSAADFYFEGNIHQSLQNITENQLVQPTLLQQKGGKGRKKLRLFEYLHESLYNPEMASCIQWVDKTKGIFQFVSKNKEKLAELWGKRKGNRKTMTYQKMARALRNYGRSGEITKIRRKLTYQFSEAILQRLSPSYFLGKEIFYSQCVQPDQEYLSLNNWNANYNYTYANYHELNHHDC
To be noted: protein: recombinant; tags: N-terminal GST; dsDNA, one strand shown. In a few lines:
as §1

Another test concerns the target ELF4 (Homo sapiens, UniProt Q99607 1-663). To be noted: protein: recombinant; tags: N-terminal GST; dsDNA, one strand shown. A digest of the protocol: as §1
The next test concerns the target T9, ELK4 (Homo sapiens, UniProt P28324-2 1-405).
T9 sequence: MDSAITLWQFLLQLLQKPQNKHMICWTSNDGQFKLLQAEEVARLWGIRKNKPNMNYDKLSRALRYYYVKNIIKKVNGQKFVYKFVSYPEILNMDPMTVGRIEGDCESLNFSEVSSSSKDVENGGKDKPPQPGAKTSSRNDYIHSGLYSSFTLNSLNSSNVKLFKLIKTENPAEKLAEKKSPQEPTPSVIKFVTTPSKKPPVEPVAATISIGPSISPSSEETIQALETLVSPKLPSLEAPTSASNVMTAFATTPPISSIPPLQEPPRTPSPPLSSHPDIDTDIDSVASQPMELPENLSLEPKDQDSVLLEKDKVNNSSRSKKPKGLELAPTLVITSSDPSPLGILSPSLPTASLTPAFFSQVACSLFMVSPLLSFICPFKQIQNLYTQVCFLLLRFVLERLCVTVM
To be noted: protein: recombinant; tags: N-terminal GST; dsDNA, one strand shown. In a few lines:
as §1

For a further test, the target named is T10, ETV2 (Homo sapiens, UniProt O00321 1-342).
T10 sequence: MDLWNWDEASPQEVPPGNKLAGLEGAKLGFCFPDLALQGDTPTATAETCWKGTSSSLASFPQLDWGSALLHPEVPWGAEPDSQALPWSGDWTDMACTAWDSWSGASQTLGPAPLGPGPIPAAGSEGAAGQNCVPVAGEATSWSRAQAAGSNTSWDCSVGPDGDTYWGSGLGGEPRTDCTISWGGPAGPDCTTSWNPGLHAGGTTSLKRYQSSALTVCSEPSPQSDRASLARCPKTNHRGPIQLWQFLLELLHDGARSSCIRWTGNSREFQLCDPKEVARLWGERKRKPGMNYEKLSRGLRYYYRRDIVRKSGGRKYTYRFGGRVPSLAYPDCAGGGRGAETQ
To be noted: protein: recombinant; tags: N-terminal GST; dsDNA, one strand shown. A digest of the protocol: as §1

The next test has as its target T11, ELF3 (Homo sapiens, UniProt P78545 1-371).
T11 sequence: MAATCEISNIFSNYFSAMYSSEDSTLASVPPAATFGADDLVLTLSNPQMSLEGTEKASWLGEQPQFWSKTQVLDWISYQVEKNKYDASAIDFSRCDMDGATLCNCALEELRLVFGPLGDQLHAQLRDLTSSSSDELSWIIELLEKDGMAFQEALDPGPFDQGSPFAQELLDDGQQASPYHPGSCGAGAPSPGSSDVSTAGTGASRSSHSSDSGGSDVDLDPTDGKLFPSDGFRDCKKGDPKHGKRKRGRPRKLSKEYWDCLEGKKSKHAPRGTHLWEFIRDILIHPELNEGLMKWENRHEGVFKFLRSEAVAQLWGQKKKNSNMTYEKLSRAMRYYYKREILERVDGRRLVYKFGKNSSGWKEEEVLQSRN
The conditions noted are these: protein: recombinant; tags: N-terminal GST; dsDNA, one strand shown. In a few lines: as §1

The target of another test is CRX (Homo sapiens, UniProt O43186 1-299). The conditions noted are these: protein: recombinant; tags: N-terminal GST; dsDNA, one strand shown. In a few lines:
as §1

For a further test, the target named is ETV1 (Homo sapiens, UniProt P50549 1-477). The conditions noted are these: protein: recombinant; tags: N-terminal GST; dsDNA, one strand shown. A digest of the protocol:
as §1

ETV1, sequence (P50549 whole entry): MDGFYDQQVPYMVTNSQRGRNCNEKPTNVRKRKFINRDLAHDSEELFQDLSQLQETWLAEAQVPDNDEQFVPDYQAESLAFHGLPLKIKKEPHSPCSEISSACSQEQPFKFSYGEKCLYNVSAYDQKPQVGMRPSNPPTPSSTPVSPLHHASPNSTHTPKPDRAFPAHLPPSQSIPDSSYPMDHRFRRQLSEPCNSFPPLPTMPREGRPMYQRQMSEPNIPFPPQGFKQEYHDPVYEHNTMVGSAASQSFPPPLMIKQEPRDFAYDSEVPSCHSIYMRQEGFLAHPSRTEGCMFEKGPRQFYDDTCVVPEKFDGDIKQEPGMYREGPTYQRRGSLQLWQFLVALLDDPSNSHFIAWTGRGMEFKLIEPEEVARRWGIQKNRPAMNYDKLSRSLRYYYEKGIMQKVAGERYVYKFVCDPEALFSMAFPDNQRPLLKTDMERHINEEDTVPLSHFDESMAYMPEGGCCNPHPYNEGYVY
SPIB, sequence (Q01892 whole entry): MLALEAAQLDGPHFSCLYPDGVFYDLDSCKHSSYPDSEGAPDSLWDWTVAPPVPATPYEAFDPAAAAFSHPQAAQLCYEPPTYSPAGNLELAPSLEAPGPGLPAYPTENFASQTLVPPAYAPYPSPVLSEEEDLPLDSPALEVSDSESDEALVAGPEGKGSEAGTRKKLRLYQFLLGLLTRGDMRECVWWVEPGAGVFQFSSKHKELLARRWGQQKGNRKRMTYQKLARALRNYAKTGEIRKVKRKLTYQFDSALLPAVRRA
ELF1, sequence (P32519 whole entry): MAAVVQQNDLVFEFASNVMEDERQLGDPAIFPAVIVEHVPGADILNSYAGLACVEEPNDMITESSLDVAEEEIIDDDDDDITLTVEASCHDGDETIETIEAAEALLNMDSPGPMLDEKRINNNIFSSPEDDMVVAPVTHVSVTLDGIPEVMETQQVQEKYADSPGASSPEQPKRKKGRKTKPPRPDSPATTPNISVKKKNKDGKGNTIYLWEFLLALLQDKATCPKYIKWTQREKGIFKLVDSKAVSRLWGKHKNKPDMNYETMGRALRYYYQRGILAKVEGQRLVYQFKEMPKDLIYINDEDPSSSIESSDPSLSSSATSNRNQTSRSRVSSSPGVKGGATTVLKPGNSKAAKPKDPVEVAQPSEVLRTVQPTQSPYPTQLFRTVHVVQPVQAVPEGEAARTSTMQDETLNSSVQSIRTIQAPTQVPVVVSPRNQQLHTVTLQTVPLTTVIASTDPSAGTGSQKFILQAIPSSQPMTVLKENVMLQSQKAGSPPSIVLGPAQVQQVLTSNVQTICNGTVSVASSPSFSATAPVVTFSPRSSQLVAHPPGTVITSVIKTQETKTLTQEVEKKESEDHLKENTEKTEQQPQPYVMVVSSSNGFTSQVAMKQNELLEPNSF
ETV5, sequence (P41161 whole entry): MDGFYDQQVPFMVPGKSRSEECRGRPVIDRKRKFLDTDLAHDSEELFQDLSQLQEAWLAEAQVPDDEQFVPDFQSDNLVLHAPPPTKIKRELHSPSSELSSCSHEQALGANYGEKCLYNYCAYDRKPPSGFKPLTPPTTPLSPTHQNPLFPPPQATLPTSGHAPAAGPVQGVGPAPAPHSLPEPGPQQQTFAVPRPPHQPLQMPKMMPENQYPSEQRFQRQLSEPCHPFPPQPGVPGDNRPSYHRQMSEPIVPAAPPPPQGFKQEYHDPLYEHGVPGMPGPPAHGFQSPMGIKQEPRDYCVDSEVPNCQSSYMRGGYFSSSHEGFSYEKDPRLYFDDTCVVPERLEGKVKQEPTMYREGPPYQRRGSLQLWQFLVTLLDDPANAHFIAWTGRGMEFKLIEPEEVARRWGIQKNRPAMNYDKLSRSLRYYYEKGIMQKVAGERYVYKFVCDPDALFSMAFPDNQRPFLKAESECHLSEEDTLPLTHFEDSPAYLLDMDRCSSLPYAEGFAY
ELF4, sequence (Q99607 whole entry): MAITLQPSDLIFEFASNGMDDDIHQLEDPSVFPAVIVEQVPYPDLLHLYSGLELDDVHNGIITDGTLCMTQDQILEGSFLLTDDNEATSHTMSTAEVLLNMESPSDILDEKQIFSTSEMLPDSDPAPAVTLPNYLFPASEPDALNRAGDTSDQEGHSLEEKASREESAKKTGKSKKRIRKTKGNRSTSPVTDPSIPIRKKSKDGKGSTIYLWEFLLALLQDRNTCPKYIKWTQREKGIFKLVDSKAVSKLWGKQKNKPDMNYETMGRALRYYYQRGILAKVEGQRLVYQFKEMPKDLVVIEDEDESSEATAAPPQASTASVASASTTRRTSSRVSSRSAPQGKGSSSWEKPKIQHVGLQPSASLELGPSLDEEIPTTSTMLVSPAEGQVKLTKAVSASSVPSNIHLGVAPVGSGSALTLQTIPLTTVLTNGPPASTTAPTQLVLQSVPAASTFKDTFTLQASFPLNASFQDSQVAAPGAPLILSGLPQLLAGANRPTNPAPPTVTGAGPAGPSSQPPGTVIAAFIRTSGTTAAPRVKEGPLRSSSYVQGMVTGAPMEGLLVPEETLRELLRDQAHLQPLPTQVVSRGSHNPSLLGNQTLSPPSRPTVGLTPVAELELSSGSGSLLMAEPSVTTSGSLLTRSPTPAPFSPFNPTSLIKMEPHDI
CRX, sequence (O43186 whole entry): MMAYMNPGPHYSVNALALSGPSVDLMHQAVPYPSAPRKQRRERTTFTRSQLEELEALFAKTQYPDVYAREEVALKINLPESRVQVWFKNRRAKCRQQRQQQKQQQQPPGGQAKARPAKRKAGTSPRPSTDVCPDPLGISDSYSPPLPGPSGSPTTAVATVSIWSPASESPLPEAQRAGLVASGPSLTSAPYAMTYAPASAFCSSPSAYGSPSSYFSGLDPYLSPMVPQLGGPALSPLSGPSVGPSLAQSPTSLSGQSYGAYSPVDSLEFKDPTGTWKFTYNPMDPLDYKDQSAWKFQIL
HSF1, sequence (Q00613 whole entry): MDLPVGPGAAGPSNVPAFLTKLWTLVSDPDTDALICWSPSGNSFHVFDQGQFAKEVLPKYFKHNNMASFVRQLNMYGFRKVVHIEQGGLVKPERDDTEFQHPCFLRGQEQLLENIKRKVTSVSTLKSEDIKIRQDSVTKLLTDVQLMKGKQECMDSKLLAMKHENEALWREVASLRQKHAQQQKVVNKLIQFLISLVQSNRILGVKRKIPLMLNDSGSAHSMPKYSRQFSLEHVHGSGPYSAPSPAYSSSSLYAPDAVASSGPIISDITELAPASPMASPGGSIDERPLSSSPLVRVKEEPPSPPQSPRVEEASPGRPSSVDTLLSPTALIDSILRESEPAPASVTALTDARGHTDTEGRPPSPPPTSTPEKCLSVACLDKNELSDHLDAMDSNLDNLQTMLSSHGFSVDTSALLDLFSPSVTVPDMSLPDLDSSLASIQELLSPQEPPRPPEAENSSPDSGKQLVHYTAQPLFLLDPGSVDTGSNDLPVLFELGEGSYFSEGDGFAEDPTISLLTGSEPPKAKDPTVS

With AGCCCT, the binding signal is 1.03 fold enrichment (6-mer frequency, TF over GST control) with FLI1; 1.14 fold enrichment (6-mer frequency, TF over GST control) in the test with ELK1; 1.11 fold enrichment (6-mer frequency, TF over GST control) with GABPA; 1.09 fold enrichment (6-mer frequency, TF over GST control) in the test with ERG; 1.07 fold enrichment (6-mer frequency, TF over GST control) with ELF1; 1.18 fold enrichment (6-mer frequency, TF over GST control) with EHF. Moreover, the binding signal with SPI1 was 1.09 fold enrichment (6-mer frequency, TF over GST control); in the test with SPIB, 1.14 fold enrichment (6-mer frequency, TF over GST control); with ELK3, 1.07 fold enrichment (6-mer frequency, TF over GST control); with FEV, 1.14 fold enrichment (6-mer frequency, TF over GST control); with ETV5 it was 1.08 fold enrichment (6-mer frequency, TF over GST control); with HSF1, 1.09 fold enrichment (6-mer frequency, TF over GST control). Besides, the binding signal with SPIC is 1.25 fold enrichment (6-mer frequency, TF over GST control); with ELF4, 1.06 fold enrichment (6-mer frequency, TF over GST control); with ELK4, 1.14 fold enrichment (6-mer frequency, TF over GST control); with ETV2, 1.18 fold enrichment (6-mer frequency, TF over GST control); with ELF3 it was 1.1 fold enrichment (6-mer frequency, TF over GST control); with CRX, 1.25 fold enrichment (6-mer frequency, TF over GST control). In the test with ETV1, the binding signal is 1.05 fold enrichment (6-mer frequency, TF over GST control).
